TR-FRET SRC-2 ct: counter-screen for PPARgamma SRC-2 recruitment agonists: TR-FRET artefact. active compounds read high. TR-FRET ratio at 8 µM. 0.4% of 200,000 active; in the data active means TR-FRET ratio above about 2000
SRC3 TRFRET art: counter-screen for PPARgamma SRC-3 recruitment agonists: TR-FRET artefact; PPARgamma/SRC-3 format; active compounds read high; TR-FRET ratio at 8 µM; 0.39% of 99,000 active; AID 1048; in the data active means TR-FRET ratio above about 2000
PPARg SRC3 recr: promotes SRC-3 coactivator recruitment by human PPARgamma. biochemical PPARgamma/SRC-3 coactivator recruitment assay. activation, % at 8 µM. 0.26% of 200,000 active; in the data active means activation above about 23%;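 further: 0% = DMSO and 100% = reference agonist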
PPARg SRC2 recr: agonists of SRC-2 recruitment by human PPARgamma | P37231 | PPARgamma LBD-SRC-2 recruitment, biochemical | activation, % at 8 µM | 0.34% of 200,000 active | AID 1032;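 further: 0% = vehicle and 100% = reference agonist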
SRC1 TRFRET art: counter-screen for PPARgamma SRC-1 recruitment agonists: TR-FRET artefact. TR-FRET ratio at 8 µM. 0.34% of 99,000 active. AID 1051. TR-FRET detection artefact counter-screen, emission ratio; active compounds read high; in the data active means TR-FRET ratio above about 2300
PPARg SRC1 recr: PPARgamma-driven SRC-1 recruitment agonism; PPARgamma-SRC-1 coactivator recruitment biochemical assay; 0.41% of 200,000 active; activation, % at 8 µM; P37231; AID 631; in the data active means activation above about 19%;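 further: 0% = DMSO and 100% = reference agonist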
PPARg SRC2 conf: confirmation of agonists of SRC-2 recruitment by human PPARgamma; shares compounds with PPARg SRC3 recr; biochemical SRC-2 recruitment by PPARgamma; activation, % at 8 µM; 52% of 790 active; AID 1297;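 further: 0% = vehicle alone and 100% = reference agonist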
PPARg SRC1 conf: confirmation of agonists of SRC-1 recruitment by human PPARgamma; shares compounds with PPARg SRC3 recr; PPARgamma–SRC-1 coactivator recruitment biochemical assay; activation, % at 8 µM; 43% of 790 active; AID 1300; in the data active means activation above about 20%;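 further: 0% = vehicle wells and 100% = reference agonist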
PPARg SRC3 conf: confirmation of agonists of SRC-3 recruitment by human PPARgamma. shares compounds with PPARg SRC3 recr. biochemical PPARgamma-SRC-3 coactivator recruitment, agonist mode. activation, % at 8 µM. 29% of 790 active; in the data active means activation above about 24%;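 further: 0% = vehicle wells and 100% = reference agonist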
Target sequence (P37231 whole entry, looked up): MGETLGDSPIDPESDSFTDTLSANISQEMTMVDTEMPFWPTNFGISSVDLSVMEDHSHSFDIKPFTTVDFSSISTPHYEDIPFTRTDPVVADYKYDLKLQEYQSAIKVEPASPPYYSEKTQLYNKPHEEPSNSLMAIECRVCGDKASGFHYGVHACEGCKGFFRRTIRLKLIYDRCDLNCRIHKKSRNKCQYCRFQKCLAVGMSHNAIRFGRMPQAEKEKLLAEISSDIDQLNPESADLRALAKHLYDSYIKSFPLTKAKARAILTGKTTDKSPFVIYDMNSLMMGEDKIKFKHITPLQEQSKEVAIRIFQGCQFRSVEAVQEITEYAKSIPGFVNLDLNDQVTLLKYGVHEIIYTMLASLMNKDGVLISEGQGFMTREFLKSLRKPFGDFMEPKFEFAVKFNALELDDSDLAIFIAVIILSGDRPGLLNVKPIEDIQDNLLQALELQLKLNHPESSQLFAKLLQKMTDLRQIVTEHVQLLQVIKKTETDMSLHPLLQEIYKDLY
Target sequence (Q9Y6Q9 whole entry, looked up): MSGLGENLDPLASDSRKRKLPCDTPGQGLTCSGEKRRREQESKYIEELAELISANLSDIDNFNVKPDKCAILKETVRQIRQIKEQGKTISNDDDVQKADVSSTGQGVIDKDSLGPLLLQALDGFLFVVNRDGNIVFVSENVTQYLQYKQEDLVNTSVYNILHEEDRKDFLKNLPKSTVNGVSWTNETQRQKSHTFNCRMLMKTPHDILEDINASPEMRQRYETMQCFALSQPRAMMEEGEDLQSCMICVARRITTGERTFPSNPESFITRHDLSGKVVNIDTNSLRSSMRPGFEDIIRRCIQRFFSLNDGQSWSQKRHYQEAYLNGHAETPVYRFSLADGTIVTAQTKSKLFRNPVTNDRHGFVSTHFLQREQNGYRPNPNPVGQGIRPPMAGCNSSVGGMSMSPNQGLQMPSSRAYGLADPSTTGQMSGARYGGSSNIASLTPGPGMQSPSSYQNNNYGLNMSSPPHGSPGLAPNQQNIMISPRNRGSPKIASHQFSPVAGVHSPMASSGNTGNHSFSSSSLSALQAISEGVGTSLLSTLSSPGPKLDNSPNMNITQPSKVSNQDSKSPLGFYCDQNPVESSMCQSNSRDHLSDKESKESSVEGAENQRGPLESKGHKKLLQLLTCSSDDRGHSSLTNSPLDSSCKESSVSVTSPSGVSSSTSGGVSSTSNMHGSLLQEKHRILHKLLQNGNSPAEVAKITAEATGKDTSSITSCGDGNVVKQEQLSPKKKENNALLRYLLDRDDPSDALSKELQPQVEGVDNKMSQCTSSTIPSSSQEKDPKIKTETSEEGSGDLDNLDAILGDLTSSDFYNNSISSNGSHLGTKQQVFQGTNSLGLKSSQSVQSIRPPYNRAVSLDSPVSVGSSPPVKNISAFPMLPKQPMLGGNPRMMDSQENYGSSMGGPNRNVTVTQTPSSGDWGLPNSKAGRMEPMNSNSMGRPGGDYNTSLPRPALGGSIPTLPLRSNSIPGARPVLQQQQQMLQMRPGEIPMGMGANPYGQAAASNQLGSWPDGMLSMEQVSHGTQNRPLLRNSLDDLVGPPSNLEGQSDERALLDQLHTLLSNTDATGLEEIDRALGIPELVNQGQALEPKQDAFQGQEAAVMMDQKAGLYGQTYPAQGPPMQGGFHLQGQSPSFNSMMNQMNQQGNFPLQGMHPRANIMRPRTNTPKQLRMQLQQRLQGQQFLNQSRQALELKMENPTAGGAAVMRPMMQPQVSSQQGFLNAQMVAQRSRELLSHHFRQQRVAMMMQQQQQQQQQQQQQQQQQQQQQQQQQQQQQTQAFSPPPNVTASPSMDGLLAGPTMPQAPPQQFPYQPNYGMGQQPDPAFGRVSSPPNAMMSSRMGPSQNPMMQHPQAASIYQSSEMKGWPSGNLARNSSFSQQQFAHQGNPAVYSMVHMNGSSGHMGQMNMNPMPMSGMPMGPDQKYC
* marks the source's active call; other numbers are inactive results; . = not tested or not shown. A selection: hits, their analogues and other compounds. The true share with any hit is near 0.9%. Unless noted, no stated cut-off is given here; in the data, active means activation above about 22%; inactive means the rest.

SMILES | TR-FRET SRC-2 ct | SRC3 TRFRET art | PPARg SRC3 recr | PPARg SRC2 recr | SRC1 TRFRET art | PPARg SRC1 recr | PPARg SRC2 conf | PPARg SRC1 conf | PPARg SRC3 conf
O=C(N=Nc1c(O)[nH]c2ccccc12)c1cccs1 | 1613 | 1800 | 7.4 | 0.5 | 1990 | 3.3 | . | . | .
COc1cc2c(cc1OC)C(C(=O)O)C(c1ccc(C)o1)N(C)C2=O (stereo not drawn) | 1471 | . | 0.5 | 4.8 | . | 3.5 | . | . | .
COc1cc2cccc(OC)c(=O)c2c(O)c1OC | 1681 | 1498 | -1.9 | 2.8 | 1983 | 6.0 | . | . | .
N#CCCSc1ncnc2c1oc1ccccc12 | 2279* | . | 35.7* | 41.1* | . | 19.9* | 30.9* | 21.4* | 22.1
COC(=O)c1sc2nc3c(c(-c4cccs4)c2c1N)CCCC3 | 1789 | 1674 | 3.0 | 3.5 | 1972 | 4.7 | . | . | .
S=c1[nH]nc(-c2ccccn2)n1/N=C/c1ccc(-c2ccccc2Br)o1 | 4475* | 4805* | 69.2* | 129.3* | 5322* | 69.1* | 82.1* | 60.3* | 52.8*
Cn1cc(/C=N\NC(=O)C2COc3ccccc3O2)c2ccccc21 (stereo not drawn) | 1626 | 1616 | 2.7 | 3.7 | 1782 | 0.8 | . | . | .
N/C(=N\OC(=O)COc1ccc2ccccc2c1Br)c1cccnc1 | 1797 | 1766 | 6.9 | 14.3 | 2331* | 3.8 | . | . | .
O=C(Nc1nc(-c2ccc3ccccc3c2)cs1)C1CCN(S(=O)(=O)c2cccs2)CC1 | 1939 | 2381* | 8.8 | 15.1 | 2268 | 8.6 | . | . | .
O=C(Nc1nc(-c2ccc(S(=O)(=O)N3CCCCCC3)cc2)cs1)c1ccccc1 | 2426* | . | 7.8 | 15.4 | . | 21.0* | 52.3* | 38.6* | 33.3*
S=C(Nc1ccc2nsnc2c1)N1CCCCC1 | 1710 | 1795 | 9.0 | 21.8* | 2191 | 17.4 | 21.4 | 18.4 | 13.9
Cc1ccc(Cl)cc1N1CCN(C(=O)Cc2c(C(=O)O)[nH]c3ccccc23)CC1 | 1578 | . | 4.6 | 1.4 | . | 9.7 | . | . | .
O=C1C2ON(c3ccc(Br)cc3)C(c3cccnc3)C2C(=O)N1C1CCCCC1 (stereo not drawn) | 1546 | . | -6.3 | -11.1 | . | -6.6 | . | . | .
O=C(Nc1ccc(S(=O)(=O)Nc2ncccn2)cc1)c1ccc(Br)s1 | 2098* | . | 36.6* | 21.8* | . | 12.8 | 22.6* | 11.8 | 14.7
O=C(CN1C(=O)c2ccccc2C1=O)Nc1ccc(-c2nc3ccccc3o2)cc1 | 1612 | . | 12.5 | 14.9 | . | -1.4 | . | . | .
Cc1ccccc1S(=O)(=O)Nc1nc2ccccc2nc1N1CCOCC1 | 2102* | . | 33.8* | 26.6* | . | 25.5* | 43.4* | 37.3* | 27.9*
COc1ccc(C(=O)n2nc(-c3ccccc3)nc2N)cc1OC | 1409 | . | -13.0 | -1.1 | . | -3.2 | . | . | .
Cc1ccc2nc(-c3cccc(NC(=O)c4ccc5c(c4)OCCO5)c3)oc2c1 | 1507 | . | -10.5 | -1.8 | . | -10.3 | . | . | .
S=c1[nH]nc(Cc2ccccc2)n1-c1cccc2ccccc12 | 1566 | 1422 | 3.2 | -3.0 | 1896 | 4.3 | . | . | .
COc1cc2oc(=O)cc(C)c2c(OC)c1OC | 1448 | 1792 | 2.0 | 3.1 | 1724 | 5.5 | . | . | .
Cn1c(=O)cc(SCC(=O)NCc2ccc(F)cc2)c2ccccc21 | 2135* | 2264* | 15.6 | 18.1 | 2122 | 25.2* | 21.9* | 17.9 | 15.1
COC(=O)c1sc(N2C(=O)C(O)=C(C(=O)c3ccc(C)o3)C2c2ccc(F)cc2)nc1C (stereo not drawn) | 2303* | . | 19.8 | 26.4* | . | 30.5* | 30.0* | 22.8* | 19.0
N#Cc1cc2c(ccc3ccccc32)oc1=O | 1529 | 1454 | 1.3 | 2.3 | 1864 | 3.1 | . | . | .
O=c1c(Br)c(Br)cnn1-c1ccccc1 | 2405* | 2406* | 31.6* | 33.7* | 2662* | 37.8* | 28.7* | 17.2 | 19.7
N#Cc1cc2c(=O)n3ccccc3nc2n(Cc2ccco2)c1=NC(=O)c1ccco1 | 1562 | 1708 | 0.3 | 3.3 | 1941 | -6.9 | . | . | .
SMILES | TR-FRET SRC-2 ct | SRC3 TRFRET art | PPARg SRC3 recr | PPARg SRC2 recr | SRC1 TRFRET art | PPARg SRC1 recr | PPARg SRC2 conf | PPARg SRC1 conf | PPARg SRC3 conf
CCN(CC)C(=O)c1sc2[nH]c(=S)n(-c3ccccc3)c(=O)c2c1C | 1795 | . | 9.4 | 26.9* | . | 12.7 | 10.4 | 7.3 | 8.2
Cc1nc2ccc(-c3nc4cc(N)ccc4o3)cc2[nH]1 | 1816 | . | 18.1 | 15.8 | . | 21.4* | 9.6 | 8.9 | 7.8
COc1cccc(C2C3=C(Nc4[nH]n(-c5ccccc5)c(=O)c42)c2ccccc2C3=O)c1 (stereo not drawn) | 1497 | 1497 | 33.4* | 15.2 | 1698 | 21.8* | 54.5* | 54.4* | 56.0*
N#CC(=C1N=c2ccccc2=N1)c1c(O)[nH]c2ccccc12 | 1518 | . | -0.2 | 3.9 | . | 0.1 | . | . | .
O=C(NCc1ccco1)c1c2c(nc3ccccc13)CCC2 | 1431 | 1542 | -3.5 | 2.3 | 1760 | 6.5 | . | . | .
CCOC(=O)c1sc(-c2ccc(Br)cc2)cc1N | 1901 | . | 6.1 | 15.1 | . | 4.7 | . | . | .
COc1cc(C)c(C(C)C)cc1S(=O)(=O)NCCCn1ccnc1 | 1648 | . | 1.0 | -8.7 | . | 0.7 | . | . | .
COc1ccccc1NC(=S)NC(=O)/C=C/c1cccs1 | 1695 | 1608 | -1.1 | 8.9 | 1853 | 6.0 | . | . | .
Fc1ccccc1CSc1ncnc2c1oc1ccccc12 | 2035* | . | 50.8* | 18.9 | . | 45.6* | 48.8* | 38.0* | 32.2*
CCN(CC)CCCNC(=O)CSc1c2c(nc3cc(Cl)ccc13)CCCC2 | 2152* | 2400* | 22.2 | 34.4* | 2550* | 33.3* | 25.9* | 19.4 | 16.7
Cc1cc(O)c(C(=O)c2ccccc2C(=O)O)cc1C | 1482 | . | 22.7 | 5.6 | . | 10.4 | . | . | .
O=C(CSc1ncnc2c1oc1ccccc12)Nc1nc2ccccc2s1 | 1783 | . | 39.2* | 11.8 | . | 29.9* | 44.1* | 31.4* | 27.6*

Screening data as filed in PubChem.
